Screening data (PubChem)
Hits are enriched below; roughly 3.2% of the tested compounds scored in any of these assays.
AmpC detergent: qHTS Inhibitors of AmpC Beta-Lactamase (assay with detergent); P00811; AmpC hydrolysis of nitrocefin, absorbance 480 nm, 0.01% Triton; Potency, µM (series often up to 114 µM), without a hit: top-dose activity change, negative = inhibition, actives largely listed as inhibitors; hit rate 0.041% among 370,000; AID 485294, 2010;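 also: 0% = no-compound wells and -100% = no-enzyme wells; nearly all actives have a fitted effect of over 25% in size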
Target sequence (P00811 whole entry, looked up): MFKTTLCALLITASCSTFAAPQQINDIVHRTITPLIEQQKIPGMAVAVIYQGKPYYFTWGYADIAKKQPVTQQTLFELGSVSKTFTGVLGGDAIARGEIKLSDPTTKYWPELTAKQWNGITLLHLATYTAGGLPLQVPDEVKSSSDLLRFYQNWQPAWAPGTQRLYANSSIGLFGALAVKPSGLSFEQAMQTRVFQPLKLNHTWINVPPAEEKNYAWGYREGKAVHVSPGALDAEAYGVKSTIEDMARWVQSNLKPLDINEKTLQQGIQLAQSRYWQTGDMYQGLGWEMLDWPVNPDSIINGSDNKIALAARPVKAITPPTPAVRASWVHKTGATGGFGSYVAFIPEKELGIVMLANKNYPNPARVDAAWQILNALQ
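20 mM phosphate pH 7.0 + 0.01% (detergent screen) or 0.0001% Triton X-100; 5.3 nM AmpC reagent; cpd preinc 15 min RT; nitrocefin (800 uM stock) to start; A480 q20 s × 4 min; Activity was normalised to no-enzyme and no-compound control wells.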
Sm TGR block: qHTS Assay for the Inhibitors of Schistosoma Mansoni Peroxiredoxins; purified TGR, DTNB reduction, TNB absorbance 405 nm; Potency, µM (series often up to 114 µM), for inactives: at the highest dose activity change, negative = inhibition, actives largely listed as inhibitors; Schistosoma mansoni thioredoxin glutathione reductase (TGR), Q962Y6; hit rate 3% among 360,000; also: nearly all actives have a fitted effect of over 60% in size
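First, TGR (20 nM dispensed) and NADPH were mixed with compound. Second, a 15 min room-temperature incubation followed. Third, further NADPH and then DTNB were added to start the reaction. Finally, TNB absorbance was monitored kinetically.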
AMA1-RON2 inh: qHTS for Inhibitors of AMA1-RON; Towards Development of Antimalarial Drug Lead: Primary Screen | Potency, µM (top dose mostly 58.2 µM), for inactives: at the top dose activity change, negative = inhibition, most hits filed as inhibitors | hit rate 0.2% among 360,000 | Plasmodium falciparum AMA1 (3D7) - RON2 peptide interaction | AlphaScreen AMA1-biotinylated RON2 peptide binding;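 also: 0% = vehicle wells and -100% = peptide control; nearly all actives have a fitted effect of over 45% in size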
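AMA1 (3D7) with his tag at 25 nM final met compounds first, then biotinylated RON2 peptide at 25 nM; detection used donor plus acceptor beads, 10 µg/mL apiece, read by AlphaScreen after 30 min at room temperature.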
RE007 growth inh: qHTS Assay for Inhibitors of the HIV-1 protein Vpr; S. pombe RE007 Vpr strain, BacTiter-Glo ATP luminescence, 24 h; Potency, µM (top dose mostly 92.2 µM), without a hit: top-dose activity change, negative = less growth, hits mostly inhibitors; hit rate 0.21% among 360,000; active = well fitted falling curve with a large enough effect; inconclusive = small, poorly fitted or top-dose-only effect; inactive = no such curve, though single readings can be large or run the other way; also: nearly all actives have a fitted effect of over 50% in size
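Fission yeast strain RE007, carrying one chromosomally integrated HIV-1 vpr copy, was seeded at OD 0.01 in PMG+AL medium with 23 nL pinned compound. After 24 h at 30 °C and 99% humidity, viability was read by BacTiter-Glo luminescence.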
AmpC no deterg: qHTS Inhibitors of AmpC Beta-Lactamase (assay without detergent) | Potency, µM (highest dose often 57.1 µM), for inactives: at the top dose activity change, negative = inhibition, most hits filed as inhibitors | AID 485341, 2010 | hit rate 0.52% among 330,000 | AmpC nitrocefin hydrolysis, absorbance 480 nm, 0.0001% Triton;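 also: plate controls were no compound for no effect and no enzyme for full effect; nearly all actives have a fitted effect of over 20% in size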
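AmpC (5.3 nM in the dispensed reagent) in 20 mM phosphate pH 7.0 with 0.01% (detergent screen) or 0.0001% Triton X-100 was preincubated with compounds for 15 min at room temperature. Nitrocefin was then added from an 800 uM solution, and hydrolysis was followed at 480 nm.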
* marks the source's active call; other numbers are inactive results; [ ] = another dose, or the depositor's remark. Unless noted, calls follow the shape of the dose curve; as a rule, active = well fitted curve in the direction sought with a large enough effect; inconclusive = small, poorly fitted or top-dose-only effect, or another doubt; inactive = no such curve, though single readings can be large; an effect the other way counts as inactive or inconclusive. Unless noted, % is scaled to controls: 0 for no effect and ±100 for the full control effect; potency is read from the fitted curve at half-maximal effect.

`O=C(NCCc1ccc(Cl)cc1)C1COc2ccccc2C1` (centres undefined) gave AmpC detergent 19% and Sm TGR block 0%.
For O=C(Nc1ncc(S(=O)(=O)c2ccc([N+](=O)[O-])cc2)s1)c1cccnc1 the results were AmpC detergent -4%, Sm TGR block 28µM*, AMA1-RON2 inh 26%, RE007 growth inh 16% and AmpC no deterg -21%.
Cc1ccccc1-n1c(SCC(=O)Nc2ccc(Cl)cc2Cl)nc(O)cc1=O was read as AmpC detergent 8% and Sm TGR block -1%.
For CCOc1ccc(N2C(=O)CC(N3CCN(c4ccc([N+](=O)[O-])cc4)CC3)C2=O)cc1 (centres undefined) the results were AmpC detergent inconclusive, Sm TGR block 10µM*, AMA1-RON2 inh -2%, RE007 growth inh -4% and AmpC no deterg -15%.
COc1cc(OC)c2c(-c3ccccc3)cc(=O)oc2c1C(CC(=O)N1CCOCC1)c1ccc(N(C)C)cc1 (centres undefined) was read as AmpC detergent 6%, Sm TGR block inconclusive, AMA1-RON2 inh inconclusive, RE007 growth inh -3% and AmpC no deterg 169%.
CN(C)c1ccc(C(CNC(=O)c2ccc(C(C)(C)C)cc2)N2CCCC2)cc1 (centres undefined) was read as AmpC detergent 13% and Sm TGR block -4%.
`CC[n+]1c(/C=C2/C=C(C)CC(C)(C)C2)sc2ccc(OC)cc21` gave AmpC detergent 2%, Sm TGR block 18µM*, AMA1-RON2 inh inconclusive, RE007 growth inh inconclusive and AmpC no deterg 50%.
For Cc1ccc(Cn2c(SCc3ccc(C(=O)NC4CCCCC4)cc3)nc3ccncc32)cc1 the results were AmpC detergent 1% and Sm TGR block -14%.
COC(=O)c1cccc(Cn2c(Cl)c(/C=N/Nc3ccccc3C)sc2=O)c1 was read as AmpC detergent 2%, Sm TGR block 7.9µM*, AMA1-RON2 inh inconclusive, RE007 growth inh 2% and AmpC no deterg 32µM*.
Screening Cc1ccc(/C=c2\sc3nc(-c4ccco4)nn3c2=O)o1 returned AmpC detergent inconclusive, Sm TGR block 8.9µM*, AMA1-RON2 inh -26%, RE007 growth inh -23% and AmpC no deterg inconclusive.
`O=C(/C=C/c1ccco1)Nc1ccccc1C(=O)O` gave AmpC detergent -7%, Sm TGR block 18µM*, AMA1-RON2 inh 21%, RE007 growth inh -10% and AmpC no deterg -37%.
Screening CCCC1NC(C(=O)O)Cc2c1[nH]c1ccccc21 (centres undefined) returned AmpC detergent -9%, Sm TGR block 45µM*, AMA1-RON2 inh 3%, RE007 growth inh -21% and AmpC no deterg -22%.
For C#CCn1cnc2c(cnn2-c2ccc(F)cc2)c1=O the results were AmpC detergent 5% and Sm TGR block 4%.
For O=C(C1=C[C@H](c2ccccc2)C[C@H](OCCCCO)O1)N1CCOCC1 the results were AmpC detergent 9%, Sm TGR block 45µM*, AMA1-RON2 inh 33%, RE007 growth inh 5% and AmpC no deterg 18%.
`CCCCn1c(N)c(N(Cc2ccccc2OC)C(=O)CN2C(=O)NC3(CCCC3)C2=O)c(=O)[nH]c1=O` gave AmpC detergent -3%, Sm TGR block 56µM*, AMA1-RON2 inh 1%, RE007 growth inh 27% and AmpC no deterg -15%.
For O=C(Cn1ccc2cc(S(=O)(=O)N3CCCCCC3)ccc21)NCCc1ccc(Cl)cc1 the results were AmpC detergent 19% and Sm TGR block 3%.
Screening CN(C)c1ccc(N=Nc2ccccc2C(=O)OCC(=O)N(C)c2ccccc2)cc1 returned AmpC detergent -12%, Sm TGR block -1%, AMA1-RON2 inh 14µM*, RE007 growth inh 0% and AmpC no deterg 8%.
CCOC(=O)N1CCN(c2cc(N(C)CCO)c([N+](=O)[O-])c3nonc23)CC1 was read as AmpC detergent 6%, Sm TGR block 35µM*, AMA1-RON2 inh -3%, RE007 growth inh -5% and AmpC no deterg -17%.
For Cc1ccnc(NS(=O)(=O)c2ccc(NC(=O)c3ccc(S(=O)(=O)N4CC(C)OC(C)C4)cc3)cc2)n1 (centres undefined) the results were AmpC detergent -3%, Sm TGR block -23%, AMA1-RON2 inh -6%[11.6 µM], RE007 growth inh -9% and AmpC no deterg 32µM*.
COc1cccc(CC2(CO)CCCN(Cc3ccccc3-c3ccco3)C2)c1 (centres undefined) was read as AmpC detergent 5%, Sm TGR block 50µM*, AMA1-RON2 inh -21%, RE007 growth inh -18% and AmpC no deterg 10%.
Screening O=C1CCCCCN1C(=O)c1ccccc1 returned AMA1-RON2 inh -9% and RE007 growth inh 1%.
For COCCN(CC1CCCN(C2Cc3ccccc3C2)C1)C(=O)CSC (centres undefined) the results were AmpC detergent 5%, Sm TGR block 32µM*, AMA1-RON2 inh 14%, RE007 growth inh 2% and AmpC no deterg 27%.
Screening Cc1ccc(-c2cc(NC(=O)CCl)n(-c3ccccc3)n2)cc1 returned AmpC detergent 9%, Sm TGR block inconclusive, AMA1-RON2 inh -4%, RE007 growth inh inconclusive and AmpC no deterg -27%.
Screening COc1ccc(CNc2ncc(-c3ccc(F)cc3)n2C)cc1OC returned AmpC detergent -11%, Sm TGR block -10%, AMA1-RON2 inh inconclusive, RE007 growth inh -7% and AmpC no deterg -12%.
`CC(C)OC(=O)c1c(NC(=O)c2cc3nc(-c4ccccc4)cc(C(F)(F)F)n3n2)sc2c1CCCC2` gave AmpC detergent -6% and Sm TGR block -8%.
CCOC(=O)N1CCN(C(=O)c2ccc(CS(=O)(=O)c3c(Cl)cccc3Cl)o2)CC1 was read as AmpC detergent -13%, Sm TGR block 45µM*, AMA1-RON2 inh 7%, RE007 growth inh 3% and AmpC no deterg 29%.
`COC(=O)c1ccc(C(=O)OC)c(NC(=O)c2cc3nc(-c4ccc(C)cc4)cc(C(F)(F)F)n3n2)c1` gave AmpC detergent 1% and Sm TGR block 1%.
For CCOC(=O)c1cnc2c(ccc3ccccc32)c1Nc1cccc(Cl)c1 the results were AmpC detergent 11% and Sm TGR block -1%.
For O=[N+]([O-])c1ccc(-c2ccc(/C=N/c3c(-c4ccco4)nc4ccccn34)o2)cc1 the results were AmpC detergent -14%, Sm TGR block -5%, AMA1-RON2 inh -18%, RE007 growth inh -19% and AmpC no deterg -15%.
